Data taken from paper PMC4336329 (PLoS ONE, 2015).
In all, about 310,000 compounds went through this assay and about 2,200 (0.71%) showed an effect of 50% or more. Effects have a minus sign here. Many of the other results were omitted from the sample, so strong results are more common in it than they were.

molecular target: human ether-à-go-go-related gene (hERG) potassium channel (human, UniProt Q12809); experiment: primary screen, population patch clamp on CHO cells stably expressing hERG; higher = less effect of the substance
Sequence (Q12809 whole entry, looked up): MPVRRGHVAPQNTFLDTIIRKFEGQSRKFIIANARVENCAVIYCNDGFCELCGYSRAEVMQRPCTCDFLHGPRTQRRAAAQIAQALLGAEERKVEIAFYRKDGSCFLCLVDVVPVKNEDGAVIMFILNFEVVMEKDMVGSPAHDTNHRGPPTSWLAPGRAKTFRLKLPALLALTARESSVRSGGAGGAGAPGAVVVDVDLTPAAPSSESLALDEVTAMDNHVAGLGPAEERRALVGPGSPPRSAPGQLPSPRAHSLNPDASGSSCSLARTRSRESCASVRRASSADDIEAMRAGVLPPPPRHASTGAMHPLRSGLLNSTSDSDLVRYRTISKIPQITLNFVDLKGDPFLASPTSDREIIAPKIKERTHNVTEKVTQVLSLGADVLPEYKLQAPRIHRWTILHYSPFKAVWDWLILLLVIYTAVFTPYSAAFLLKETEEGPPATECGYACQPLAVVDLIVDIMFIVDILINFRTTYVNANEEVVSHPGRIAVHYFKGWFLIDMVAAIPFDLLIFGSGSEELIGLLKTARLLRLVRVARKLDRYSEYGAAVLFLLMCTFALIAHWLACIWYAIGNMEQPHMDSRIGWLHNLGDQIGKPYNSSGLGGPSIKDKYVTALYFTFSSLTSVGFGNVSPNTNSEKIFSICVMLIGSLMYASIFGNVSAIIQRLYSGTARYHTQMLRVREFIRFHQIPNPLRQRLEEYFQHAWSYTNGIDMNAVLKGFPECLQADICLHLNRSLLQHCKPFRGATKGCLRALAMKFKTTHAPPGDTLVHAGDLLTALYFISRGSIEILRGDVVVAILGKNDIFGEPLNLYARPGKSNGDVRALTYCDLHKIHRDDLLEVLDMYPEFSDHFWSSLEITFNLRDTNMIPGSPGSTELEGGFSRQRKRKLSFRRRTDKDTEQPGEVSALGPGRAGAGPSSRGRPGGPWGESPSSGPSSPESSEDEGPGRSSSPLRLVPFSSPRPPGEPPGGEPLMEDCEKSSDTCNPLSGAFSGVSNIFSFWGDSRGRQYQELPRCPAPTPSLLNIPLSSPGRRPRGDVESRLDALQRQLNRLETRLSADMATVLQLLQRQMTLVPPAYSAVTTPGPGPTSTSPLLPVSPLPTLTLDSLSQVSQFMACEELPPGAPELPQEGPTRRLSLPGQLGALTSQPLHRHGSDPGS

In order of falling “hERG current change (%, negative = inhibition) at 1uM” value:
1. Cc1ccc(C)c(CN2C(=O)CSc3ccc(C(=O)NCCN4CCOCC4)cc32)c1  20.1%
2. O=C(NCCS(=O)(=O)N1CCN(c2ccccc2)CC1)C1CC(=O)N(c2ccccc2)C1 (stereo not drawn)  18%
3. Cc1ccc(S(=O)(=O)N(C)C)cc1NC(=O)COC(=O)C1CC1  17.3%
4. Cc1cccc(OCC(=O)N2CCOCC2)c1  17.1%
5. CCOC(=O)c1cc2c(=O)n3ccccc3nc2n(CC2CCCO2)c1=NC(C)=O (stereo not drawn)  16.6%
6. O=C(CSc1nc(Cc2ccccc2)nc2ccccc12)Nc1nc2c(s1)CCCC2  15.9%
7. O=C(O)CCc1ccc(-c2ccccc2)n1-c1cccc(C(=O)O)c1  15.2%
8. COc1ccc(CC(=O)N2CCN(S(=O)(=O)c3cc(Cl)ccc3Cl)CC2)cc1  14%
9. Nc1n[nH]c2cc(=O)n(-c3cccc(C(F)(F)F)c3)nc12  12.3%
10. Nc1ccc(-n2nnnc2-c2ccco2)cc1  11.1%
11. Cc1ccc(S(=O)(=O)N2CCC(C(=O)OCC(=O)N(CC(C)C)C3CCS(=O)(=O)C3)CC2)cc1C (stereo not drawn)  10.8%
12. Cc1cccc(OCC(=O)N2CCN(Cc3ccncc3)CC2)c1.O=C(O)C(=O)O  10.2%
13. Cc1cccc(OCC(=O)N2CCN(S(C)(=O)=O)CC2)c1  9.87%
14. O=C(CSc1nc2ccccc2c(=O)n1CC1CCCO1)NCc1ccc2c(c1)OCO2 (stereo not drawn)  9.71%
15. c1ccc(CSc2ncnc3c2oc2ccccc23)cc1  9.56%
16. COc1ccccc1C(=O)C1CCCN(C(=O)c2cccc(-n3cccn3)c2)C1 (stereo not drawn)  9.07%
17. O=C(NCc1cccnc1)c1ccc(Cl)cc1[N+](=O)[O-]  7.05%
18. O=C(CSc1nnc(-c2ccccn2)n1Cc1ccccc1)Nc1ccc2c(c1)OCO2  7.03%
19. N#Cc1ccc(NC(=O)COC(=O)CSc2nnc(-c3ccc(Cl)cc3)o2)cc1  6.91%
20. Cc1ccc(C)c(CN2C(=O)CSc3ccc(C(=O)N4CCCC4)cc32)c1  5.65%
21. COc1ccc(CNC(=O)C2CC(c3cccc([N+](=O)[O-])c3)=NO2)cc1 (stereo not drawn)  5.46%
22. c1csc(-c2nc(N3CCOCC3)c3ccccc3n2)c1  5.11%
23. O=C(Nc1ccc2c(c1)OCO2)C1CC(=O)N(CCc2ccccc2)C1 (stereo not drawn)  4.44%
24. CCN1c2ccccc2-c2nc3ccccc3n2C1c1cccs1 (stereo not drawn)  4.28%
25. c1ccc(N2CCN(c3nc(-c4cccs4)nc4ccccc34)CC2)cc1  4.12%
26. CCN(CC)CCCNC(CC(=O)Nc1cccc([N+](=O)[O-])c1)C(=O)O (stereo not drawn)  3.62%
27. O=C(Nc1ccccc1)C1CCCN1/C=C/C(=O)C(F)(F)F (stereo not drawn)  2.92%
28. COc1ccc(N2C(=O)C(Cl)=C(Nc3ccccc3OC)C2=O)cc1  2.56%
29. CCC(=O)N(Cc1ccc(C)cc1)Cc1cc2cc3c(cc2[nH]c1=O)OCO3  0.914%
30. COCCn1c(=NC(=O)c2cccs2)sc2cc(NC(C)=O)ccc21  0.283%
31. Cc1ccc(S(=O)(=O)N(C)C)cc1NC(=O)COC(=O)C1CCCC1  -0.454%
32. CCC(NS(=O)(=O)c1ccc(C)cc1)C(=O)Nc1ccc(NC(C)=O)cc1 (stereo not drawn)  -1.54%
33. N=c1c(S(=O)(=O)c2ccc(F)cc2)cc2c(=O)n3ccccc3nc2n1CC1CCCO1 (stereo not drawn)  -2.33%
34. Cc1sc2ncnc(N3CCC(C(=O)N(C)CC(=O)Nc4ccccc4Br)CC3)c2c1C  -8.93%
35. COc1cccc2c1OCC/C2=N\NC(=O)COc1ccccc1C  -13.9%
36. CCCN1CCN(c2nc(-c3cccs3)nc3ccccc23)CC1  -16.1%
37. CSc1ccc(CN2CCN(C(=O)COc3ccc(C)cc3)CC2)cc1.O=C(O)C(=O)O  -19.3%
38. Cc1ccc(OCC(=O)N2CCN(C(=O)c3ccc([N+](=O)[O-])cc3)CC2)cc1  -19.5%
39. Cc1sc2ncnc(N3CCC(C(=O)N(C)CC(=O)Nc4ccccc4Cl)CC3)c2c1C  -30%
40. CCOC(=O)N1CCC(N2CCN(c3cc(C)ccc3C)CC2)CC1  -32.2%
41. Cc1cccc(OCC(=O)N2CCN(C(=O)c3ccc([N+](=O)[O-])cc3)CC2)c1  -38.8%
42. CC(=O)N1CCN(c2nc(-c3cccs3)nc3ccccc23)CC1  -49.4%
43. CN1CCN(c2nc(-c3cccs3)nc3ccccc23)CC1  -55%
44. CCCN(CC(=O)Nc1ccccc1C)C(=O)C1CCN(c2ncnc3sc(C)c(C)c23)CC1  -56.5%
45. Cc1cccc(OCC(=O)N2CCN(C(=O)COc3ccc(Cl)cc3)CC2)c1  -56.6%
46. Cc1ccc(S(=O)(=O)N(C)C)cc1NC(=O)COC(=O)C1CCN(S(=O)(=O)c2cccs2)CC1  -58.4%
47. Cc1cccc(OCC(=O)N2CCN(Cc3ccc([N+](=O)[O-])cc3)CC2)c1.O=C(O)C(=O)O  -60.5%
48. CCN1CCN(c2nc(-c3cccs3)nc3ccccc23)CC1  -66.2%
49. Cc1ccc(C)c(CN2C(=O)CSc3ccc(C(=O)NCC(C)CN4CCC(C)CC4)cc32)c1 (stereo not drawn)  -70.4%
50. COc1ccc(CNC(=O)c2cc3c(=O)n4ccccc4nc3n(CC3CCCO3)c2=N)cc1 (stereo not drawn)  -80.4%
51. N=c1c(C(=O)NCc2ccc3c(c2)OCO3)cc2c(=O)n3ccccc3nc2n1CC1CCCO1 (stereo not drawn)  -84.2%
52. Cc1ccc(OCC(=O)N2CCN(Cc3ccc([N+](=O)[O-])cc3)CC2)cc1.O=C(O)C(=O)O  -85%
53. N=c1c(C(=O)NCc2ccc(F)cc2)cc2c(=O)n3ccccc3nc2n1CC1CCCO1 (stereo not drawn)  -85.3%
54. Cc1ccc(CNC(=O)c2cc3c(=O)n4ccccc4nc3n(CC3CCCO3)c2=N)cc1 (stereo not drawn)  -85.7%
